# Data taken from PubChem BioAssay.
# Results filed as inconclusive are left out. Active and inactive are the calls of the source.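 How the source made its calls, unless noted: active means differentiation response of at least 50%, scaled between solvent and reference control, from cells with both markers; inactive means the rest.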
# Tests used:
# [1] = yeast TOR pathway RPL19A-GFP modulators, primary screen, cell-based, S. cerevisiae, multiplex flow cytometry (AID 1862; in the data active means percent of DMSO control GFP below about 86%;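 further: lower values mimic rapamycin by blocking the RPL19A rise seen in DMSO cells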); conditions: S. cerevisiae RPL19A-GFP strain, flow cytometry fluorescence, 3 h; at 10 µM; stronger effect = lower value
# [2] = modulators of MEP2-GFP levels in yeast, primary screen, S. cerevisiae, multiplex flow cytometry (AID 1867;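 active means GFP response, as percent of the DMSO control, above the screen-wide mean plus 3 SD, about 139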;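 further: median GFP channel fluorescence of barcode-gated MEP2-GFP cells measured by flow cytometry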); conditions: S. cerevisiae MEP2-GFP strain, 3 h, at 10 µM, stronger effect = higher value, 100% means same as DMSO wells
# [3] = modulators of CIT2-GFP expression in yeast, primary screen, S. cerevisiae, GFP fusion, multiplex flow cytometry (AID 1870;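 active means percent response above a set limit, the screen-wide mean plus 3 SD, cut at about 130% in these data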;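 further: barcoded CIT2-GFP strain pooled with four other GFP strains with rapamycin as positive control; median GFP fluorescence per well over plate mean of DMSO wells so 100% = DMSO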); conditions: 3 h, at 10 µM, stronger effect = higher value
# [4] = modulators of LAP4-GFP expression in yeast, primary screen, S. cerevisiae, multiplex flow cytometry (AID 1873;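 active means GFP signal, as percent of the solvent control, above the screen mean plus 3 SD, about 149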); conditions: 3 h, at 10 µM, stronger effect = higher value
# [5] = modulators of AGP1-GFP expression in yeast TOR pathway, primary screen, cell-based, multiplex flow cytometry, S. cerevisiae (AID 1887;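 active means GFP signal above the screen-wide mean plus 3 SD, that is over about 124.5% of the solvent control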;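 further: AGP1-GFP fusion strain of S. cerevisiae within a five-strain barcoded multiplex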); conditions: 3 h, at 10 µM, stronger effect = higher value
# [6] = inhibitors of CD8+ T cell-vesicle binding, pilot screen, LFA-1/ICAM-1 modulator project, MLPCN validation set, flow cytometry (AID 2523;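 active means response below a set limit, under 55% cells CD8-positive and vesicle-bound, and CD8 cells' 90th-percentile brightness under 279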;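 on vesicle binding response: mean PE anti-B7-1 fluorescence of CD8+ cells relative to row control; 100% = QL9-loaded vesicles with DMSO vehicle in the same plate row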); conditions: 2C mouse CD8+ T cells, at 7 µM, stronger effect = lower value; double positive events: measured here: CD8+/vesicle+ event percentage
# [7] = target: Integrin beta-1 (Homo sapiens) + Integrin alpha-4 (Homo sapiens) (UniProt P13612+P05556); assay: inhibition of HUTS-21 binding to VLA-4, pilot screen, VLA-4 allosteric modulator project, U937 cells, HUTS-21 mAb, flow cytometry, validation set (AID 2674;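 active means inhibition above 50%, about 3 SD of the validation set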;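 further: antibody binding induced by the VLA-4 ligand LDV present at three times its Kd; 0% = LDV ligand with antibody and no compound and 100% = antibody without LDV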); conditions: HUTS-21 LIBS mAb binding, at 6.7 µM, stronger effect = higher value, binding induced by LDV ligand
# [8] = superoxide lowering in aged yeast cells, pilot screen, validation compound set (AID 2706;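 active means superoxide response below 65% of plate, a cut near 3 SD across the whole screen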;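 further: yeast exposed to compound for one week at 30 degrees C before staining; 100% = mean of all compound wells on the same plate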); conditions: S. cerevisiae aging, superoxide DHE fluorescence; at 10 µM; stronger effect = lower value
# [9] = target: Beta-adrenergic receptor kinase 1 (Homo sapiens) (UniProt P25098); assay: GRK2 binders displacing RNA aptamer, biochemical, validation, human GRK2, bead flow cytometry (AID 488806;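 active means aptamer binding inhibition above 30%, about 3 SD of noise from non-fluorescent compounds; inactive means inhibition at or below 30%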); conditions: bead-bound GRK2, FAM-aptamer displacement, at 10 µM, stronger effect = higher value
# [10] = target: Beta-2 adrenergic receptor (Homo sapiens) (UniProt P07550); assay: beta2AR agonists driving receptor internalization, pilot screen, cell-based, FAP fluorogen, flow cytometry, validation set (AID 504459;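 active means percent response above 42, roughly 3 SD of non-fluorescent test compounds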;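 further: agonist-driven loss of surface beta2AR via internalization measured by FAP dye flow cytometry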); conditions: Am2.2-beta2AR cells, FAP surface receptor flow cytometry; at 10 µM; stronger effect = higher value
# [11] = target: AP-2 complex subunit beta (Homo sapiens) (UniProt P63010); assay: inhibitors of arrestin peptide binding to AP2, pilot screen, biochemical, validation set, GST-AP2 beads, flow cytometry (AID 504541;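 active means inhibition above 54%, about 3 SD of non-fluorescent compounds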;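 further: AP2 carries R879A mutation and is captured from E. coli lysate; bead-bound FITC arrestin peptide fluorescence measuring arrestin peptide binding to AP2; 0% = DMSO wells and 100% = excess unlabeled arrestin peptide control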); conditions: FITC arrestin peptide, at 10 µM, stronger effect = higher value, AP2 beta2 appendage fragment, R879A mutant
# [12] = yeast V-ATPase proton transport modulators, S. cerevisiae, pHLuorin, HTS validation (AID 504600; in the data active means response above about 15%;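 further: plate controls were DMSO for no effect and reference compound for full effect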); conditions: S. cerevisiae pHLuorin cytosolic pH, at 10 µM, stronger effect = higher value
# [13] = test system: anti-desmoglein-3 scFv antibody binding to human DSG3; assay: inhibitors of anti-DSG3 scFv binding to DSG3, pilot screen, biochemical, validation compound set, bead-based, flow cytometry (AID 588368;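 active means binding below the plate cutoff, the plate median minus 3 SD, with a reading above zero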;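 further: signal is the median channel fluorescence of bead-bound GFP antibody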); conditions: Protein G beads, DSG3-Fc, scFv-GFP binding, at 10 µM, stronger effect = lower value
# [14] = inhibitors of fungal efflux pumps CDR1, CDR2, MDR1, pilot screen, validation compound set, multiplex, phenotypic (AID 588506;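 active means efflux inhibition above 0.42, the validation set average plus 4 SD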;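 further: Nile Red retained in cells so higher fluorescence means more efflux inhibition; 0 = negative control wells and 1 = enniatin B 25 µM full block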); conditions: S. cerevisiae pump-expressing triplex, Nile Red efflux flow cytometry; at 10 µM; stronger effect = higher value; the pumps come from Candida albicans
# [15] = target: ATP-binding cassette sub-family B member 6 (Homo sapiens) (UniProt Q9NP58); assay: ABCB6 transporter inhibitors, pilot screen, K562-ABCB6 cells, flow cytometry, validation set (AID 588550;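 active means inhibition above the screen-wide mean plus 3 SD, about 51%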;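 further: 0% = DMSO wells and 100% = benzethonium chloride 70 µM positive control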); conditions: K562-ABCB6 porphyrin accumulation, 1 h, at 10 µM, stronger effect = higher value
# [16] = promoters of myeloid differentiation in arrested cells, primary screen, cell-based, GFP/MAC1 double positive, flow cytometry, validation set (AID 588685); conditions: ER-HoxA9 marrow cells, stronger effect = higher value, normalized: vehicle 0, fulvestrant 100;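 further: compound exposure lasts four days before antibody staining and flow analysis; 0% = DMSO wells and 100% = 5 µM fulvestrant positive control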
# ATP-binding cassette sub-family B member 6 (Homo sapiens), sequence (Q9NP58 whole entry, looked up): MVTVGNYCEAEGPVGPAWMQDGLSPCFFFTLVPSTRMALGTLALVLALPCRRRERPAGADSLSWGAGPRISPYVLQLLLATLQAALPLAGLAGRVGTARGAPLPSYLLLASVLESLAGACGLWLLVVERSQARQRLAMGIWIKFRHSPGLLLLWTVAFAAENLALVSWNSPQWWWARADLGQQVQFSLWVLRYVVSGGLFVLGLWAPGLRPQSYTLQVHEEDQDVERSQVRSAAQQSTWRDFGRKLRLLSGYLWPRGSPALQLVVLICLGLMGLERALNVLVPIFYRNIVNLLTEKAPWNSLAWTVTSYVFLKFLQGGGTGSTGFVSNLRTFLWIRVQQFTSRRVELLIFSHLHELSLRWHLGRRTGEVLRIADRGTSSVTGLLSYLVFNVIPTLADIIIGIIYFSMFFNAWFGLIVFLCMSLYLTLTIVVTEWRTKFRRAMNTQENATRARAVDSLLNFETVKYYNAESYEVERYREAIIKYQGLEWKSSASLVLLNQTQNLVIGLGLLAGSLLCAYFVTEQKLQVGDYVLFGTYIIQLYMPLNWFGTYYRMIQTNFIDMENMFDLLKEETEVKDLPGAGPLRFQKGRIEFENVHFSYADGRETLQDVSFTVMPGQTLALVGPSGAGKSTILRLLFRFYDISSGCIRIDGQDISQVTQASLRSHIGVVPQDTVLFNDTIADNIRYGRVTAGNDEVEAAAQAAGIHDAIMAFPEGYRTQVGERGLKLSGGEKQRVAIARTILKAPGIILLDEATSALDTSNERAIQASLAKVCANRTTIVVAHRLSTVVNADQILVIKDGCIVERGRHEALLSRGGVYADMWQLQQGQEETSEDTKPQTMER
# Beta-2 adrenergic receptor (Homo sapiens), sequence (P07550 whole entry, looked up): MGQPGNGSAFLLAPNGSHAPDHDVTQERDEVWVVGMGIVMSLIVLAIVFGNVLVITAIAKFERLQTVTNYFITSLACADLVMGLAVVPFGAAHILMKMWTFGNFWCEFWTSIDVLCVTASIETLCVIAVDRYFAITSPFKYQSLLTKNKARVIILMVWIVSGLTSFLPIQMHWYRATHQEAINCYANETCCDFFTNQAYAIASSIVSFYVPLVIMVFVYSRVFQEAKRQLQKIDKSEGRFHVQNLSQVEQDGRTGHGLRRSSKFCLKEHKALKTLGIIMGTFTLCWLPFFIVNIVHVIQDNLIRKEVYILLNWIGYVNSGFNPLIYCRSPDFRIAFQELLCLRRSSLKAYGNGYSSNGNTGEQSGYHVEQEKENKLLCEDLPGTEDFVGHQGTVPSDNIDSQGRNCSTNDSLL
# Integrin beta-1 (Homo sapiens) + Integrin alpha-4 (Homo sapiens), sequence (P05556 whole entry, looked up): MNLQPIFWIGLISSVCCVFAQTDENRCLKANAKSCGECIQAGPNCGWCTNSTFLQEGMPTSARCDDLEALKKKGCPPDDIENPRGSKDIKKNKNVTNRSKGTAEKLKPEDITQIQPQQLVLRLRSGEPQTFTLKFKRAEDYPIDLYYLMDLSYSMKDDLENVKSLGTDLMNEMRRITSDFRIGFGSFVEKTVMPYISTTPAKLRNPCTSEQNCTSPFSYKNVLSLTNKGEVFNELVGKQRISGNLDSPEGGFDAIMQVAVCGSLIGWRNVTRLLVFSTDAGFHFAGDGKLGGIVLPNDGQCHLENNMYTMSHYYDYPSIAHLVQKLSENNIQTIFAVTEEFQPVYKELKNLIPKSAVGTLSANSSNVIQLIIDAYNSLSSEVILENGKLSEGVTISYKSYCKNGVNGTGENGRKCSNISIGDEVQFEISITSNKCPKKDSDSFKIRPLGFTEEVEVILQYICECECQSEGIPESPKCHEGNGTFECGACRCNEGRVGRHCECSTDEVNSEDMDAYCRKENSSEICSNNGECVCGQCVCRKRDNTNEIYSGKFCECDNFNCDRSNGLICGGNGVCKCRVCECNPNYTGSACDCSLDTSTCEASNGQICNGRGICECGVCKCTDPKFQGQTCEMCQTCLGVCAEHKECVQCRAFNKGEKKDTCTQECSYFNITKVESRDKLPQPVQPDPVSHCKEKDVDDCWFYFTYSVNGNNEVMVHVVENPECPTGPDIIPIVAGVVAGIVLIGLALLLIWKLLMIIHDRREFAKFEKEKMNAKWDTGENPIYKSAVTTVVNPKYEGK
# Integrin beta-1 (Homo sapiens) + Integrin alpha-4 (Homo sapiens), sequence (P13612 whole entry, looked up): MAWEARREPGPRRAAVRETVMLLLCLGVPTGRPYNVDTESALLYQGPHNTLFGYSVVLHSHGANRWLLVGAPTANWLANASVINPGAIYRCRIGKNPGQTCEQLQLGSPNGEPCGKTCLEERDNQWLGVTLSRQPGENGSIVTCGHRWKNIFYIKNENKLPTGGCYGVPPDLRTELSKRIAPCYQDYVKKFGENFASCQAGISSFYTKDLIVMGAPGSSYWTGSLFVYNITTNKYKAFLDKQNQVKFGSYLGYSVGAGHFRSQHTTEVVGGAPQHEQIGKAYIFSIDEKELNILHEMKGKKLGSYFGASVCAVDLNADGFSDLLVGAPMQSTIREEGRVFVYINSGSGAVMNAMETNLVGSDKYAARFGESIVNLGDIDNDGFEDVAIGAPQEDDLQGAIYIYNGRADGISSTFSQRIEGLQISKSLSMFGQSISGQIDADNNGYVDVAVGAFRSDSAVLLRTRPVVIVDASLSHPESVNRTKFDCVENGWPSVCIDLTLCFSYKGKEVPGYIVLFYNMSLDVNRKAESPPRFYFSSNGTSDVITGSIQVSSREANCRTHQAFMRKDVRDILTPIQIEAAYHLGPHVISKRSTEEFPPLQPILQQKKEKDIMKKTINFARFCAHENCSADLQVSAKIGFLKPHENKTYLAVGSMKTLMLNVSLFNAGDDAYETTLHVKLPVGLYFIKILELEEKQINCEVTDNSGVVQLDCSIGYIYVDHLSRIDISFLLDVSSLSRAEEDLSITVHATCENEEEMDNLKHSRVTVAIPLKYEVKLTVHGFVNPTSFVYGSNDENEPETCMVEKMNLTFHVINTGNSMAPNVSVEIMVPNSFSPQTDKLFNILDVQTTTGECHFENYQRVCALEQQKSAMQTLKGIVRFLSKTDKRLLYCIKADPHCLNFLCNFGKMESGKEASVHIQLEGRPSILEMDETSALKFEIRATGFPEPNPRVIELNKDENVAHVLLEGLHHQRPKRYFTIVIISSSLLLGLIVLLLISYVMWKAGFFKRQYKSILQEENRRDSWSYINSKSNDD
# Beta-adrenergic receptor kinase 1 (Homo sapiens), sequence (P25098 whole entry, looked up): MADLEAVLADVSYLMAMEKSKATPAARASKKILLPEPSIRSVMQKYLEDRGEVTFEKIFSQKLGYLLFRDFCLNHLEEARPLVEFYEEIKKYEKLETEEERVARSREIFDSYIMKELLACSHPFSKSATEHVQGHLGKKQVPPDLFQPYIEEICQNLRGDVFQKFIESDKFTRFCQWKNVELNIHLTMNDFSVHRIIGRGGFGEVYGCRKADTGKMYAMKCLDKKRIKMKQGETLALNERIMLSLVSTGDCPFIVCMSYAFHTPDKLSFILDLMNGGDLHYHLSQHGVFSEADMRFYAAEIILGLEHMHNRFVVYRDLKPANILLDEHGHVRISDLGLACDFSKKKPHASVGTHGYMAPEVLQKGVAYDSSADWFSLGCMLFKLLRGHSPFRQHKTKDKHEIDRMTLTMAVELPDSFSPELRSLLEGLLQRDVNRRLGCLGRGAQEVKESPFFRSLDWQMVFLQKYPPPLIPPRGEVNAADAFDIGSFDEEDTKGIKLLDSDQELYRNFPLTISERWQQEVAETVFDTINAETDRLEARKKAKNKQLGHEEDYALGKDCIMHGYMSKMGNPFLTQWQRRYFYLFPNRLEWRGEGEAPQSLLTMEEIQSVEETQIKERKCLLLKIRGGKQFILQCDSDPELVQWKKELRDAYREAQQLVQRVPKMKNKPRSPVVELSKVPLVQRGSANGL
# AP-2 complex subunit beta (Homo sapiens), sequence (P63010 whole entry, looked up, the tested form may be a part, one chain of several): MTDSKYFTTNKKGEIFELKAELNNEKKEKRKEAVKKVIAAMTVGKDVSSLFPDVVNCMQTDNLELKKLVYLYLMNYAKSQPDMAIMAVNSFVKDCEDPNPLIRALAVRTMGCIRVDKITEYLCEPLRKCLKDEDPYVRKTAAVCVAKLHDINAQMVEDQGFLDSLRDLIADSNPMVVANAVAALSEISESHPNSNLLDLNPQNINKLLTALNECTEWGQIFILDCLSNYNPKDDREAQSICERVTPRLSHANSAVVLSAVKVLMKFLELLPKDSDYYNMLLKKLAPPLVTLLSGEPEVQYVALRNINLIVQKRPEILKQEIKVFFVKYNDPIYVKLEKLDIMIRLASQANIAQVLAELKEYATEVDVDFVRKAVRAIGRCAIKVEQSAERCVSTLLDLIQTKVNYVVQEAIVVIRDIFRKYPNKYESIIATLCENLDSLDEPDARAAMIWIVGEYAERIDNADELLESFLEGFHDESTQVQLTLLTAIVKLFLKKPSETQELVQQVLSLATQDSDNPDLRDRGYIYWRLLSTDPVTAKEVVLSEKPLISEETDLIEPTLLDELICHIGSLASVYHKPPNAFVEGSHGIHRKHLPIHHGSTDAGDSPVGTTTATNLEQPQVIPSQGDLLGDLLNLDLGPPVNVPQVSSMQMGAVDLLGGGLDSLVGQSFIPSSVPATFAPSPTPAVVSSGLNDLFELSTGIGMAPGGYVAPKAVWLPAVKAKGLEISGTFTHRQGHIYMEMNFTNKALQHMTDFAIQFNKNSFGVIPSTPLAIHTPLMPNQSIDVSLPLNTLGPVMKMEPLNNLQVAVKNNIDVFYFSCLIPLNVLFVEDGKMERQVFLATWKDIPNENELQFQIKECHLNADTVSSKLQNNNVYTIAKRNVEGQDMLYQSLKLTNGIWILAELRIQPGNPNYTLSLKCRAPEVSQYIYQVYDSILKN
Compound,percent of DMSO control GFP [1],GFP response vs DMSO [2],percent response of DMSO control [3],GFP response vs DMSO [4],"GFP response, % of DMSO [5]",double positive events [6] [%],vesicle binding response [6],inhibition [7],superoxide response (% of plate) [8],aptamer binding inhibition [9],response [10],inhibition [11],response [12],binding (% of control) [13],efflux inhibition (fraction of control) [14],inhibition [15],differentiation response [16]
Cc1ccccc1-c1nn(-c2ccc(F)cc2F)cc1CNCCN(C)C,106% (inactive),103% (inactive),116% (inactive),98.6% (inactive),102% (inactive),62,51.7% (inactive),13% (inactive),90.2% (inactive),-11% (inactive),-7.22% (inactive),-6% (inactive),3.34% (inactive),103% (inactive),-0.07 (inactive),-15% (inactive),-5.62% (inactive)
COc1ccc(C(Cl)=C(c2ccc(OC)cc2)c2ccc(OC)cc2)cc1,102% (inactive),109% (inactive),91.9% (inactive),90.7% (inactive),98% (inactive),62.9,934% (inactive),-8.75% (inactive),95.2% (inactive),4% (inactive),1.32% (inactive),18.5% (inactive),-2.47% (inactive),95.8% (inactive),0.18 (inactive),7% (inactive),6.11% (inactive)
CC1CCCC(C)N1NC(=O)c1ccc(Cl)c(S(N)(=O)=O)c1 (stereo not drawn),88% (inactive),126% (inactive),91.3% (inactive),85.8% (inactive),96.3% (inactive),65.1,128% (inactive),-3.24% (inactive),98.3% (inactive),3% (inactive),-7.28% (inactive),-5.07% (inactive),-0.52% (inactive),101% (inactive),0.09 (inactive),10% (inactive),-0.82% (inactive)
CCN(CC)C(=O)c1sc(NC(=O)c2c(OC)cccc2OC)c(C#N)c1C,101% (inactive),98.7% (inactive),105% (inactive),88.2% (inactive),94.7% (inactive),66.7,229% (inactive),1.59% (inactive),95.2% (inactive),4% (inactive),-1.95% (inactive),-5.78% (inactive),12% (inactive),97.3% (inactive),-0.025 (inactive),14% (inactive),5.67% (inactive)
Cc1nc(C2CC(=O)OC23CCCCC3)cs1 (stereo not drawn),94.4% (inactive),106% (inactive),94.8% (inactive),116% (inactive),94% (inactive),61.4,136% (inactive),-0.43% (inactive),104% (inactive),9% (inactive),-0.69% (inactive),-1.27% (inactive),1.08% (inactive),98.7% (inactive),-0.24 (inactive),7% (inactive),-20% (inactive)
COc1cccc(=O)c2c(C)n(CC(=O)c3ccccc3)c(C)c12,100% (inactive),102% (inactive),95.1% (inactive),113% (inactive),113% (inactive),58.2,203% (inactive),-72.7% (inactive),96.3% (inactive),-1% (inactive),-13.2% (inactive),-9.87% (inactive),2.5% (inactive),98.8% (inactive),0.33 (inactive),-32% (inactive),-2.03% (inactive)
CCOc1cc2c(cc1OCC)C(c1ccccc1)N(c1ccc(C(=O)O)cc1)C(=O)C2 (stereo not drawn),106% (inactive),109% (inactive),95.5% (inactive),113% (inactive),107% (inactive),61.4,151% (inactive),11% (inactive),92% (inactive),-1% (inactive),3.08% (inactive),-11.9% (inactive),1.91% (inactive),96.8% (inactive),-0.1 (inactive),7% (inactive),8.59% (inactive)
C#CCN1C(=O)C(O)(c2c(C)[nH]c3ccccc23)c2ccccc21 (stereo not drawn),103% (inactive),106% (inactive),96% (inactive),103% (inactive),100% (inactive),65,220% (inactive),-0.31% (inactive),96.9% (inactive),3% (inactive),1% (inactive),2.17% (inactive),-0.83% (inactive),100% (inactive),-0.44 (inactive),3% (inactive),0% (inactive)
CN(C)CCOC(=O)C(c1ccccc1)C1(O)CCCC1 (stereo not drawn),92% (inactive),137% (inactive),97.9% (inactive),75.9% (inactive),84.3% (inactive),65.7,249% (inactive),13.2% (inactive),96.1% (inactive),3% (inactive),2.3% (inactive),1.31% (inactive),0.51% (inactive),103% (inactive),0.05 (inactive),14% (inactive),-6.55% (inactive)
